Reference: PubChem BioAssay AID651718 (The Scripps Research Institute Molecular Screening Center, 2012)
The whole screen tested about 360,000 compounds, of which about 2,700 (0.75%) were called active. Only a selection was taken, and actives are over-represented in it overall. Unmarked numbers belong to inactive results. Rule as the data show it: active = inhibition above about 4.5%; inactive = the rest.

These molecules were tested on Methionine sulfoxide reductase A (Bos taurus) (assay: bovine MsrA enzyme inhibitors, primary screen, biochemical, absorbance, HTS (AID 651718;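 also: 0% = vehicle wells with enzyme and 100% = reference inhibitor wells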)). Conditions: purified bovine MsrA, absorbance read-out; at 15.5 µM; stronger effect = higher value.
Molecule `COC(=O)Nc1nc2ccc(C(=O)C3CC3)cc2[nH]1` has an inhibition of 1.54%.
`Cc1sc2c(c1C)c(=O)n(-c1ccccc1)c1nncn21` gave an inhibition of 0.74%.
With `CCOc1ccc2[nH]c(C(=O)N/N=C/c3cccc(OC)c3OC)cc2c1` the inhibition was 5.19% (active).
With `COC(=O)C1=C(C)N(Cc2cccc(C(F)(F)F)c2)C(=NCc2ccccc2)NC1c1ccccc1C(F)(F)F` (stereo unspecified) the inhibition was -1.24%.
`COc1ccc(-c2ccc(OC(=O)NC3CCS(=O)(=O)C3)cc2)cc1` (stereo unspecified) was tested, and the inhibition was -0.4%.
`C=CCOCCN(C)C1=NS(=O)(=O)c2ccccc21` showed an inhibition of 0.32%.
`CC(C)(C)c1ccc(S(=O)(=O)NCC2CCN(C(=O)C(=O)c3cc4ccccc4o3)CC2)cc1` gave an inhibition of 1.27%.
With `O=C(Nc1cccc(F)c1)[C@@H]1CCCN1` the inhibition was 0.99%.
With `COC(=O)C1=C(C)N(Cc2ccccc2C(F)(F)F)C(=NCc2ccc(OC)cc2)NC1c1cccc(C(F)(F)F)c1` (stereo unspecified) the inhibition was -3.43%.
`Cc1ccc2nc(-c3ccc(CN4CCC(n5cc(-c6ccccc6)[nH]c5=O)CC4)cc3)c(-c3ccccc3)nc2c1` gave an inhibition of 1.47%.
For `Cc1cccc(-n2c(O)c(C=Nc3ccccc3N)c(=O)[nH]c2=O)c1`, the inhibition was 5.11% (active).
`O=C(O)c1ccc(NN=CC2=C(N3CCOCC3)/C(=C/c3ccccc3)CC2)cc1` was tested, and the inhibition was 2.43%.
With `O=C(O)CC1S/C(=N\N=C/c2ccccc2O)N(c2ccc(O)cc2)C1=O` (stereo unspecified) the inhibition was 4.57% (active).
Work on `COCCCNC(=O)C[C@H]1C[C@@]2(C(=O)OC)C(=C[C@H](C(C)(C)C)O[C@@H]2C)N(Cc2ccc3c(c2)OCO3)C1=O` yielded an inhibition of -0.56%.
Molecule `Cc1ccc(C)c(N2C(=O)CS/C2=N\NC(=O)c2ccccc2Cl)c1` has an inhibition of 0.65%.
For `COC(=O)c1cc2c(c3c4ccccc4n(S(=O)(=O)c4cccc(C)c4)c13)C(=O)N(Cc1ccccc1)C2`, the inhibition was 0.16%.
`COC(=O)[C@]12C[C@H](CC(=O)NCc3ccc(OC)c(OC)c3)C(=O)N(Cc3ccccc3)C1=C[C@H](C(C)C)O[C@@H]2C1CC1` showed an inhibition of 0.87%.
Molecule `CCN1C(=O)N[C@@H]2C[C@H](C(=O)N3CCCC3)[C@H](C)[C@H](c3ccccc3)C[C@@H]21` has an inhibition of -0.32%.
`COC(=O)[C@]12C[C@H](CC(=O)NCCc3ccccc3OC)C(=O)N(Cc3ccccc3)C1=C[C@H](C(C)C)O[C@@H]2C1CC1` gave an inhibition of 0.87%.
Molecule `O=C(NNC(=S)NC(=O)c1cn(-c2ccccc2)nc1-c1ccccc1)c1ccncc1` has an inhibition of 2.54%.
For `Cc1ccc(CC2(C)C(=O)Nc3ccc(OC(F)(F)F)cc32)cc1` (stereo unspecified), the inhibition was 9.02% (active).
With `COc1ccccc1CNS(=O)(=O)c1cc2c3c(c1)CCC(=O)N3CCC2` the inhibition was 0.88%.
With `COc1ccc(/C=N/Nc2ncnc3sc4c(c23)CCCC4)cc1O` the inhibition was 4.5%.
`COc1ccc(C(=O)CSc2nc(C)cc(C)n2)cc1[N+](=O)[O-]` was tested, and the inhibition was 11.2% (active).
Work on `Cc1ccc(NC(=O)N2c3ccccc3SC2c2ccco2)c(C)c1` (stereo unspecified) yielded an inhibition of -0.74%.
`COc1ccc(C2=NS(=O)(=O)N(C)C(C(=O)NC(C)c3ccccc3)=C2)cc1` (stereo unspecified) showed an inhibition of 4.29%.
`C=CC[C@]12C[C@@]3(O[C@H](c4ccc(C(F)(F)F)cc4)N=C3C[C@H](c3ccc(OC)cc3)[C@H]1C)N(C1CCN(Cc3ccccc3)CC1)C2=O` gave an inhibition of 0.32%.
`COC(=O)c1c(-c2ccc(OC)cc2)c2c(c3c4ccccc4n(S(=O)(=O)c4ccc(C)cc4)c13)C(=O)N(C)C2` showed an inhibition of 1.59%.
Work on `Cc1ccc(S(=O)(=O)Nc2nc(C)cc(-n3nc(C)cc3C)n2)cc1` yielded an inhibition of -0.42%.
`COc1ccc(CNS(=O)(=O)c2cc(Br)ccc2Br)cc1` was tested, and the inhibition was 0.62%.
With `CCOc1cc(/C=C2\SC(N3CCCCC3)=NC2=O)ccc1O` the inhibition was 4.93% (active).
In the case of `CCc1nnc(NS(=O)(=O)c2ccc(NC(=S)NC(=O)/C=C/c3cccs3)cc2)s1`, the inhibition is reported as 4.76% (active).
Molecule `CSc1nnc(SCc2nc3sc(C(=O)O)c(C)c3c(=O)[nH]2)s1` has an inhibition of 0%.
For `COC(=O)[C@]12C[C@H](CC(=O)NCCCCc3ccccc3)C(=O)N(Cc3ccc4c(c3)OCO4)C1=C[C@H](C(C)(C)C)O[C@@H]2C`, the inhibition was 1.75%.
`CN(C)c1ccc(/C=N/NC(=O)c2ccc(Cn3cc(Br)cn3)o2)cc1` showed an inhibition of 4.19%.
`CCOC(=O)c1c(C)[nH]c(C)c1C(=O)CSc1nc(N)cc(N)n1` gave an inhibition of 0.97%.
`Cc1cc(C)c2cc(C#N)c(N3CCNCC3)nc2c1` gave an inhibition of 0.05%.
For `CCc1ccc(C2=CC(=O)CC(C)(C)C2=O)cc1`, the inhibition was 0.09%.
Molecule `CCCN(CC(=O)Nc1ccccc1OC)C(=O)CCC(=O)c1ccc(F)cc1` has an inhibition of -0.69%.
Work on `CCc1ccc2c(c1)NC(=O)C2(C)Cc1ccc(OC(F)(F)F)cc1` (stereo unspecified) yielded an inhibition of 1.57%.
Work on `COC(=O)[C@]12C[C@H](CC(=O)N3CCN(C(=O)C4CC4)CC3)C(=O)N(Cc3ccc4c(c3)OCO4)C1=C[C@H](C(C)(C)C)O[C@@H]2C` yielded an inhibition of -0.48%.
`COc1ccc(C2=NS(=O)(=O)N(C)C(C(=O)N(C)Cc3ccccc3)=C2)cc1` gave an inhibition of 3.53%.
`CCCOc1cccc(C(=O)NCCCNC(=O)c2cccnc2)c1` gave an inhibition of -0.09%.
Molecule `O=C(CNC(=O)c1cccs1)N/N=C/c1cccc(Br)c1` has an inhibition of 0.52%.
Work on `Nc1ncnc2c1ncn2C1OC(CO)CC1O` (stereo unspecified) yielded an inhibition of 1.51%.
For `Cc1ccc(S(=O)(=O)Nc2nc(C)cc(N/N=C/c3ccc(O)cc3)n2)cc1`, the inhibition was 9.28% (active).
`CCN(c1ccccc1)S(=O)(=O)c1ccc2[nH]c(=O)[nH]c2c1` showed an inhibition of 2.53%.
Molecule `CCOc1cc(-c2noc(CCC(=O)N3CCOCC3)n2)ccc1OC` has an inhibition of -1.14%.
Molecule `O=C(/C=C/c1ccco1)NC(=S)N1CCCCC1` has an inhibition of 2.5%.
Work on `CCOC(=O)c1ccc(NNC(C)=O)c([N+](=O)[O-])c1` yielded an inhibition of -0.39%.
`CN(C)c1nc(N)nc(CSc2ccccn2)n1` gave an inhibition of 0.24%.
Work on `COc1ccc(CCNC(=O)c2ccccc2-c2ccccc2C(=O)O)cc1OC` yielded an inhibition of -1.11%.
`N#Cc1c(N)nc2c3c(sc(=N)c2c1N)NC(=O)CC3c1ccccc1Cl` (stereo unspecified) was tested, and the inhibition was 6.25% (active).
For `CC1CC(=NNC(=O)C2COc3ccccc3O2)CC(C)(C)C1` (stereo unspecified), the inhibition was -0.12%.
With `O=C(Nc1cccc(F)c1)c1coc(=O)c(Br)c1` the inhibition was 5.37% (active).
Work on `Clc1cccc2c1C1CC2CCN1Cc1ccccc1` (stereo unspecified) yielded an inhibition of -1.2%.
